Measurements as given in ChEMBL document CHEMBL2218924, “A broad activity screen in support of a chemogenomic map for kinase signalling research and drug discovery” (Biochem J, 2013).

What was measured:
[1] = target: T1, Protein kinase C zeta type (Homo sapiens) (UniProt Q05513); settings: at 1 µM
T1 sequence (whole entry): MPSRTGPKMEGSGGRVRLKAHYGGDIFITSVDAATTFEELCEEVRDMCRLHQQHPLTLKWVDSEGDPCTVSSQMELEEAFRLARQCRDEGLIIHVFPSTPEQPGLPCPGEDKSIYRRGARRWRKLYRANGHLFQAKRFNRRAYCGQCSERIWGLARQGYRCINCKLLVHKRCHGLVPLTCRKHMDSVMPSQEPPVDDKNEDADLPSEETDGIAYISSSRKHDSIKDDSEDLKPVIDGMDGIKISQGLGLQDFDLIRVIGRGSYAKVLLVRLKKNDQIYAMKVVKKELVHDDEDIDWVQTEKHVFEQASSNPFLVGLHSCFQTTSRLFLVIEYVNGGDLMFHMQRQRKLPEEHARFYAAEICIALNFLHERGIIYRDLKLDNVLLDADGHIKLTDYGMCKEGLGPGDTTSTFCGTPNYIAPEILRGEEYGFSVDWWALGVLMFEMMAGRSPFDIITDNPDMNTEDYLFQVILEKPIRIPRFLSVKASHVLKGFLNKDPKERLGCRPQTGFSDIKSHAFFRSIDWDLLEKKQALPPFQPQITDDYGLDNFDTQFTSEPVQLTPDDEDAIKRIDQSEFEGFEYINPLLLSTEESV

[2] = target: Tyrosine-protein kinase ABL1 (Homo sapiens) (UniProt P00519); settings: at 1 µM
[3] = target: Tyrosine-protein kinase ABL1 (Homo sapiens) (UniProt P00519); settings: at 10 µM
[4] = target: Tyrosine-protein kinase ABL2 (Homo sapiens) (UniProt P42684); settings: at 1 µM
[5] = target: Tyrosine-protein kinase ABL2 (Homo sapiens) (UniProt P42684); settings: at 10 µM
[6] = target: T2, Aurora kinase A (Homo sapiens) (UniProt O14965); settings: at 1 µM
T2 sequence (whole entry): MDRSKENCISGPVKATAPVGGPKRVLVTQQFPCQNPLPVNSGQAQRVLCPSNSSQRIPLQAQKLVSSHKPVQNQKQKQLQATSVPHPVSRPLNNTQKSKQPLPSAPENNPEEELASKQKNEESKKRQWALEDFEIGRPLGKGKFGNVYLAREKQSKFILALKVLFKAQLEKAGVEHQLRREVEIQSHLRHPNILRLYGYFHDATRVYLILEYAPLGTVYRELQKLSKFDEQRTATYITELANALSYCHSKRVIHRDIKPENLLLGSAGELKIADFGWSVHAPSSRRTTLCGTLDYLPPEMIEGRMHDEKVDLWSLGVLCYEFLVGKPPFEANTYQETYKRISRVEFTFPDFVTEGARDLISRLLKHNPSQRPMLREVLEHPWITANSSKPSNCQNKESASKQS

[7] = target: T2, Aurora kinase A (Homo sapiens); settings: at 10 µM
[8] = target: Aurora kinase B (Homo sapiens) (UniProt Q96GD4); settings: at 1 µM
[9] = target: Aurora kinase B (Homo sapiens) (UniProt Q96GD4); settings: at 10 µM
[10] = target: T3, Aurora kinase C (Homo sapiens) (UniProt Q9UQB9); settings: at 1 µM
T3 sequence (whole entry): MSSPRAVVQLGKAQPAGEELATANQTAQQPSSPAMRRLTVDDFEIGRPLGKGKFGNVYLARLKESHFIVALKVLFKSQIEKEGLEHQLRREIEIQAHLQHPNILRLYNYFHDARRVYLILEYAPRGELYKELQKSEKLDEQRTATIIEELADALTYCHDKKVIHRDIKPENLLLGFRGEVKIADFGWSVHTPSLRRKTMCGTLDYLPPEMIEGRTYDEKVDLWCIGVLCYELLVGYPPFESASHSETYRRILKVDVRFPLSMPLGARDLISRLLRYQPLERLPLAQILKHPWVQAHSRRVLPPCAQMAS

[11] = target: T3, Aurora kinase C (Homo sapiens); settings: at 10 µM
[12] = target: Tyrosine-protein kinase receptor UFO (Homo sapiens) (UniProt P30530); settings: at 1 µM
[13] = target: Tyrosine-protein kinase receptor UFO (Homo sapiens) (UniProt P30530); settings: at 10 µM
[14] = target: Protein-tyrosine kinase 6 (Homo sapiens) (UniProt Q13882); settings: at 1 µM
[15] = target: Protein-tyrosine kinase 6 (Homo sapiens) (UniProt Q13882); settings: at 10 µM
[16] = target: Tyrosine-protein kinase BTK (Homo sapiens) (UniProt Q06187); settings: at 1 µM
[17] = target: Tyrosine-protein kinase BTK (Homo sapiens) (UniProt Q06187); settings: at 10 µM
[18] = target: Tyrosine-protein kinase Blk (Homo sapiens) (UniProt P51451); settings: at 1 µM
[19] = target: Tyrosine-protein kinase Blk (Homo sapiens) (UniProt P51451); settings: at 10 µM
[20] = target: T4, Mitogen-activated protein kinase kinase kinase 5 (Homo sapiens) (UniProt Q99683); settings: at 10 µM
T4 sequence (whole entry): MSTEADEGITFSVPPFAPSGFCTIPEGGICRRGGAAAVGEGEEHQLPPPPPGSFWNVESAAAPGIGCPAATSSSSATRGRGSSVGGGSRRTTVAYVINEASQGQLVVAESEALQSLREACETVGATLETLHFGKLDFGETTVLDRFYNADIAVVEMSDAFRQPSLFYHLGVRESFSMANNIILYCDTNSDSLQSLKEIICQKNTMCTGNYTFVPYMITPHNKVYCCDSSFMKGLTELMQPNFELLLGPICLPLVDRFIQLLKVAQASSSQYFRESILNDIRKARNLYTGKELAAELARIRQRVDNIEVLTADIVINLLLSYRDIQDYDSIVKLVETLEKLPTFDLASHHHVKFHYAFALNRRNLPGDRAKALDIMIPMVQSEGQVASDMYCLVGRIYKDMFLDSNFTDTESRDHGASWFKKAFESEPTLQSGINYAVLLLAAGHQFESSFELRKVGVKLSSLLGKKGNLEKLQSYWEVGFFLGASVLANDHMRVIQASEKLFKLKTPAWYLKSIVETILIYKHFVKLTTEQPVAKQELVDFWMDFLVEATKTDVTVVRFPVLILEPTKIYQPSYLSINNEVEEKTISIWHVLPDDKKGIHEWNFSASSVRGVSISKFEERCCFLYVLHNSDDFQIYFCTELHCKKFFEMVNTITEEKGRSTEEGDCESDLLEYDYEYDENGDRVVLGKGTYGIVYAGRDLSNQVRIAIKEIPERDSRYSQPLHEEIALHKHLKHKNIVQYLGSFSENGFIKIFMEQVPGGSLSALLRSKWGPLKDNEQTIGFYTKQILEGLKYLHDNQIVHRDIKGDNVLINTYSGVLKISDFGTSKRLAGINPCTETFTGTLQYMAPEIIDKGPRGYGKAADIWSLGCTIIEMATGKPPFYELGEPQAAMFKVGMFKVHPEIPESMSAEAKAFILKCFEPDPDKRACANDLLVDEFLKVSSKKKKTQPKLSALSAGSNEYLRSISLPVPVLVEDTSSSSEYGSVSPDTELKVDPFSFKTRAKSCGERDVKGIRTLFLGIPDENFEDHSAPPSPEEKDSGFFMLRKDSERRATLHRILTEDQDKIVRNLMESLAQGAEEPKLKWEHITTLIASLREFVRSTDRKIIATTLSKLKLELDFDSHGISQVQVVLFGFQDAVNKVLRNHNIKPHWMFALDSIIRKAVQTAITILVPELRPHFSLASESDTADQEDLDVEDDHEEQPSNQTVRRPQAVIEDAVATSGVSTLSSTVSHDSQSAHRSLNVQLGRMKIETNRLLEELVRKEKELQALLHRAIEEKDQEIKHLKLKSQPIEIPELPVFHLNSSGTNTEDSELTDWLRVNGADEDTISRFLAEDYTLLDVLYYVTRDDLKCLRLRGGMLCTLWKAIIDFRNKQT

Tyrosine-protein kinase ABL2 (Homo sapiens), sequence (P42684 whole entry): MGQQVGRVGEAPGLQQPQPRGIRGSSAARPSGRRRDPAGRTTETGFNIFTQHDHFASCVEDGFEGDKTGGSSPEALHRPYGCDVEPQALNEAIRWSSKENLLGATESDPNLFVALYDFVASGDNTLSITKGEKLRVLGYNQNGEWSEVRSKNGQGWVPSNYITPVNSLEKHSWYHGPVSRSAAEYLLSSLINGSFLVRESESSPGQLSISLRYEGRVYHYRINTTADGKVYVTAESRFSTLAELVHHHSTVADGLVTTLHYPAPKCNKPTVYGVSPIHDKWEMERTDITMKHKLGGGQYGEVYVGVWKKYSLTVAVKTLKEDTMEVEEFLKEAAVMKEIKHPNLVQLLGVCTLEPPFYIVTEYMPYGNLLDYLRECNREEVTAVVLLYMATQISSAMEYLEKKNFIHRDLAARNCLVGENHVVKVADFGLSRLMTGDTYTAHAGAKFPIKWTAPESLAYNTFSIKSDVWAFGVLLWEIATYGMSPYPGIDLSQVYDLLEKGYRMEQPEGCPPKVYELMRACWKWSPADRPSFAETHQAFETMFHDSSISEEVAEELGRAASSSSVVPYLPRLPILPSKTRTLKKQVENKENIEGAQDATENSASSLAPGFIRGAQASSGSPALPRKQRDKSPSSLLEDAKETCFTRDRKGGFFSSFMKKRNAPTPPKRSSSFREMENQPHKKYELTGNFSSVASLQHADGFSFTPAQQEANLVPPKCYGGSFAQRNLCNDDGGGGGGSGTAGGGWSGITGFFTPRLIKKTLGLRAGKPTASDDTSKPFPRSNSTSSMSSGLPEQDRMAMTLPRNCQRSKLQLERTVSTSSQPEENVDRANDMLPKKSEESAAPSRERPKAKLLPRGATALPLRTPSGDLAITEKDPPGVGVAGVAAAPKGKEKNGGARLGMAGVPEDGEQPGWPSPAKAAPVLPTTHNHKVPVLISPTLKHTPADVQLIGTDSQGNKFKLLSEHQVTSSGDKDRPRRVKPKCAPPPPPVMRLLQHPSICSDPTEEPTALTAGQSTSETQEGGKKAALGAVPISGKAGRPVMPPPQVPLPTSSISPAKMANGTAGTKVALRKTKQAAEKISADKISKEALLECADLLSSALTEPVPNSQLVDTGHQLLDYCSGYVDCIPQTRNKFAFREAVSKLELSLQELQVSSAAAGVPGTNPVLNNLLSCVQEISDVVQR
Protein-tyrosine kinase 6 (Homo sapiens), sequence (Q13882 whole entry, looked up): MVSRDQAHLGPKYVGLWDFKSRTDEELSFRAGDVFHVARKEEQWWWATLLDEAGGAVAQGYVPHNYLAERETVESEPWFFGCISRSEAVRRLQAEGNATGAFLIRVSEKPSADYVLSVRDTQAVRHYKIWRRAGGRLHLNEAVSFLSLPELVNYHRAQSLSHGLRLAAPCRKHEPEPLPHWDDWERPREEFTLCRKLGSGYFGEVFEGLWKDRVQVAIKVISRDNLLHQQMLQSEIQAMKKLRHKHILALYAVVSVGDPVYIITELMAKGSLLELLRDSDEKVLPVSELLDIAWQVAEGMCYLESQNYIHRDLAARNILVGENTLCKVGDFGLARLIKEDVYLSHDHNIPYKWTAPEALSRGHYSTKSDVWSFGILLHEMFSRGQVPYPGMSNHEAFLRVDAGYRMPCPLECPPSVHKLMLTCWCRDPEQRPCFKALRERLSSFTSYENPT
Tyrosine-protein kinase receptor UFO (Homo sapiens), sequence (P30530 whole entry): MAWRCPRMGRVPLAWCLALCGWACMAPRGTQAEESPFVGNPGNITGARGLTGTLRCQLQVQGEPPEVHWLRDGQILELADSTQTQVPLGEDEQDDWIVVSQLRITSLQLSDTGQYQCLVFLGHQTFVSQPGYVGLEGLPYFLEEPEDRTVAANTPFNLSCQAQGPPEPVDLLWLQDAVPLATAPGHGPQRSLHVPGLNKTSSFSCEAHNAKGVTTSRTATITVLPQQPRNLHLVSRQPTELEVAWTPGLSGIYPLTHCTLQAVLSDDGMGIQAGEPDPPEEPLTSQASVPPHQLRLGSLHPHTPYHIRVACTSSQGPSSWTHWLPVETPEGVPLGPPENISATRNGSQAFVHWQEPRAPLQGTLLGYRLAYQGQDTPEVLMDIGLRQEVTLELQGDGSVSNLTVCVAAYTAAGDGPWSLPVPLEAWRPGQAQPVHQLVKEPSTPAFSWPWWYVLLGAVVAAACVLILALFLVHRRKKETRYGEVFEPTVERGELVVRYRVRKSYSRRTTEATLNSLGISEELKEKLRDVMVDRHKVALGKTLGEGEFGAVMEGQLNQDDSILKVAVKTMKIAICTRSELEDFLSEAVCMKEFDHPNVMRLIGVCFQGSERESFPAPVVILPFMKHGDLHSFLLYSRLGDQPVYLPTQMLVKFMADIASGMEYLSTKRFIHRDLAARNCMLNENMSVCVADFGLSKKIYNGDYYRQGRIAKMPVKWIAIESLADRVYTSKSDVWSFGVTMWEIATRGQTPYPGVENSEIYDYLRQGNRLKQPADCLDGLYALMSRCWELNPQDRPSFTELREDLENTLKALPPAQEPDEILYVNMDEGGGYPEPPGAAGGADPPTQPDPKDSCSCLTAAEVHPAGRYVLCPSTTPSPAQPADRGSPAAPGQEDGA
Tyrosine-protein kinase ABL1 (Homo sapiens), sequence (P00519 whole entry): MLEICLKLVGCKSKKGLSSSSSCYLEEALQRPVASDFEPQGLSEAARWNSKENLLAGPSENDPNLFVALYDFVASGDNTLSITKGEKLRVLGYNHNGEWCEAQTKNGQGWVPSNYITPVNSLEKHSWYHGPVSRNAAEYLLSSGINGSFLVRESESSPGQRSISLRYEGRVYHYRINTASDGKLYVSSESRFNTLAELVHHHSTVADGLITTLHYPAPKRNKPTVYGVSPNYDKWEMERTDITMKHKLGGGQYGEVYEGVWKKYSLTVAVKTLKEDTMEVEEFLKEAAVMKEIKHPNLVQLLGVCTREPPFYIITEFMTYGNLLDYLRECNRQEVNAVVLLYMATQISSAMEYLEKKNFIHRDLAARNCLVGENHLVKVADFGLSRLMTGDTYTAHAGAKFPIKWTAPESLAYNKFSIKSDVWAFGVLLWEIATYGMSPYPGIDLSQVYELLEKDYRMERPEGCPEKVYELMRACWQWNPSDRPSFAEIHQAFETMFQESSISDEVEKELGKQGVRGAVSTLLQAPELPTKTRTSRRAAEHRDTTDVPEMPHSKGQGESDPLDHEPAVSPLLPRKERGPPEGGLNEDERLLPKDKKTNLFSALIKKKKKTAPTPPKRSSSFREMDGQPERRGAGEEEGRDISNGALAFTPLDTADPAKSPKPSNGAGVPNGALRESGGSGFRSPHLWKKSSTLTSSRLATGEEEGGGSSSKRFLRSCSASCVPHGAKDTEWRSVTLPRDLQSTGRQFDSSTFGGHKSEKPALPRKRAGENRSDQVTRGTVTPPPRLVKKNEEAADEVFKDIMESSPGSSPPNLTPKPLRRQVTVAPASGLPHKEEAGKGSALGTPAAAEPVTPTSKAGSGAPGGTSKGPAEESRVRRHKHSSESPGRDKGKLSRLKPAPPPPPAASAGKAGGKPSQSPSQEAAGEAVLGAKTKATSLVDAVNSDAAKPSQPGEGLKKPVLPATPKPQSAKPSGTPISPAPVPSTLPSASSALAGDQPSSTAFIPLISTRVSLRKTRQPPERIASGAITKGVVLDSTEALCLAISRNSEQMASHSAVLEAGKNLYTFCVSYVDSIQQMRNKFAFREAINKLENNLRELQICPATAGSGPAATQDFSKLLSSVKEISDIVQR
Tyrosine-protein kinase BTK (Homo sapiens), sequence (Q06187 whole entry): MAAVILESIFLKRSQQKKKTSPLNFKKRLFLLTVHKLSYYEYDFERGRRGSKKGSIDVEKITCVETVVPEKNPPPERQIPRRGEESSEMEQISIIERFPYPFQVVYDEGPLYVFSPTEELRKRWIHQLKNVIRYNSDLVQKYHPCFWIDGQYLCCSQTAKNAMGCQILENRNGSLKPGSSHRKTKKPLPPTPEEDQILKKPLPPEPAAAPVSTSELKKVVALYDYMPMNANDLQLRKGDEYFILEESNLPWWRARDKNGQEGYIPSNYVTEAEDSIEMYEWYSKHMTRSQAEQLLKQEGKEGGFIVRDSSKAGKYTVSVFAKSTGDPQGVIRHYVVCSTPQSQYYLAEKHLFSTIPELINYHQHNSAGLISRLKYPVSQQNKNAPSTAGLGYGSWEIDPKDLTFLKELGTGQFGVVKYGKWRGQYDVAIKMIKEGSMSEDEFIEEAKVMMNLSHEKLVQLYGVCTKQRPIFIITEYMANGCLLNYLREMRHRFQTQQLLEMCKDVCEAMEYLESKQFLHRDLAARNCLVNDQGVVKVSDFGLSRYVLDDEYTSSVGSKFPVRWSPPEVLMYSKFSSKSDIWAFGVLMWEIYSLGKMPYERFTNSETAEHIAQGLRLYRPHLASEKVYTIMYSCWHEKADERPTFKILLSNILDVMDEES
Aurora kinase B (Homo sapiens), sequence (Q96GD4 whole entry): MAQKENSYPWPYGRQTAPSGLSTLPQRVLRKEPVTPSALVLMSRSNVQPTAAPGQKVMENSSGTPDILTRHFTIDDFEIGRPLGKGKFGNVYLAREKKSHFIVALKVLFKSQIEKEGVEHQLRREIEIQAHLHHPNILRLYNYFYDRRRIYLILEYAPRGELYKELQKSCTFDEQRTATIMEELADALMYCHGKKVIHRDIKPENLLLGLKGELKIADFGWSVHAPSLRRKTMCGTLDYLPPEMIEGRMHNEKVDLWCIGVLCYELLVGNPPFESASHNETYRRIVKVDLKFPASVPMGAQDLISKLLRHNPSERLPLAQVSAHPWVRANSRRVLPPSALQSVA

NC(=O)Nc1sc(-c2ccc(F)cc2)cc1C(N)=O
residual activity [1]: 114% (inactive)
residual activity [2]: 63%
residual activity [3]: 32%
residual activity [4]: 71%
residual activity [5]: 19%
residual activity [6]: 32%
residual activity [7]: 3%
residual activity [8]: 1%
residual activity [9]: 2%
residual activity [10]: 9%
residual activity [11]: 3%
residual activity [12]: 77%
residual activity [13]: 24%
residual activity [14]: 77%
residual activity [15]: 26%
residual activity [16]: 38%
residual activity [17]: 1%
residual activity [18]: 39%
residual activity [19]: 4%

CCCCc1c(-c2ccc(O)cc2)[nH]c2nccnc12
residual activity [20]: 83%
residual activity [2]: 81%
residual activity [3]: 44%
residual activity [4]: 75%
residual activity [5]: 60%
residual activity [6]: 6%
residual activity [7]: 20%
residual activity [8]: 2%
residual activity [9]: 0%
residual activity [10]: 50%
residual activity [11]: 49%
residual activity [12]: 92%
residual activity [13]: 75%
residual activity [14]: 31%
residual activity [15]: 29%
residual activity [16]: 33%
residual activity [17]: 10%
residual activity [18]: 73%
residual activity [19]: 50%

Nc1ncnc2c1c(-c1ccc(Oc3ccccc3)cc1)cn2C1CCCC1
residual activity [1]: 99% (inactive)
residual activity [20]: 85%
residual activity [3]: 6%
residual activity [4]: 80%
residual activity [5]: 21%
residual activity [6]: 35%
residual activity [7]: 7%
residual activity [8]: 43%
residual activity [9]: 6%
residual activity [10]: 87%
residual activity [11]: 54%
residual activity [12]: 58%
residual activity [13]: 21%
residual activity [14]: 0%
residual activity [15]: -1%
residual activity [16]: 1%
residual activity [17]: 1%
residual activity [18]: 0%
residual activity [19]: 0%

COc1cc2nccc(Oc3ccc(NC(=O)Nc4cc(C)on4)c(Cl)c3)c2cc1OC
residual activity [1]: 108% (inactive)
residual activity [4]: -2%
residual activity [5]: -1%
residual activity [6]: 7%
residual activity [7]: 7%
residual activity [8]: 3%
residual activity [9]: 1%
residual activity [10]: 32%
residual activity [11]: 7%
residual activity [12]: 12%
residual activity [13]: 10%
residual activity [14]: 2%
residual activity [15]: -1%
residual activity [16]: 50%
residual activity [17]: 10%
residual activity [18]: 2%
residual activity [19]: 0%

O=C(c1ccccc1)c1ccc(N2CCOCC2)cc1O
residual activity [20]: 95%
residual activity [2]: 94%
residual activity [3]: 82%
residual activity [4]: 98%
residual activity [5]: 98%
residual activity [6]: 77%
residual activity [7]: 91%
residual activity [8]: 86%
residual activity [9]: 65%
residual activity [10]: 64%
residual activity [11]: 78%
residual activity [12]: 86%
residual activity [13]: 72%
residual activity [17]: 116%
residual activity [18]: 95%
residual activity [19]: 81%

O=c1cc(N2CCNCC2)oc2c(-c3ccccc3)cccc12
residual activity [20]: 78%
residual activity [2]: 88%
residual activity [3]: 89%
residual activity [4]: 97%
residual activity [5]: 101%
residual activity [6]: 95%
residual activity [7]: 80%
residual activity [8]: 79%
residual activity [9]: 63%
residual activity [12]: 80%
residual activity [13]: 76%
residual activity [15]: 99%
residual activity [19]: 71%

COc1cc2c(cc1OC)-c1n[nH]c(Nc3cccc(F)c3)c1C2
residual activity [1]: 111% (inactive)
residual activity [6]: 47%
residual activity [7]: 22%
residual activity [8]: 43%
residual activity [9]: 6%
residual activity [12]: 71%
residual activity [13]: 50%
residual activity [14]: 78%
residual activity [15]: 25%
residual activity [16]: 22%
residual activity [17]: 4%
residual activity [18]: 14%
residual activity [19]: 2%

Cn1c2ccccc2c2c3c(c4c5ccccc5n(CCC#N)c4c21)CNC3=O
residual activity [1]: 102% (inactive)
residual activity [20]: 16%
residual activity [6]: 4%
residual activity [7]: 19%
residual activity [8]: 0%
residual activity [9]: 1%
residual activity [10]: 47%
residual activity [11]: 35%
residual activity [12]: 53%
residual activity [13]: 32%
residual activity [16]: 10%
residual activity [17]: 9%

c1ccc(-c2cnc(Nc3ccc(OCCN4CCCC4)cc3)s2)cc1
residual activity [1]: 106% (inactive)
residual activity [2]: 61%
residual activity [3]: 11%
residual activity [4]: 46%
residual activity [5]: 8%
residual activity [8]: 67%
residual activity [9]: 18%
residual activity [10]: 110%
residual activity [11]: 47%
residual activity [15]: 34%
residual activity [18]: 75%
residual activity [19]: 6%

N#C/C(=C1/Nc2ccccc2S1)c1ccnc(NCCc2cccnc2)n1
residual activity [20]: 79%
residual activity [2]: 115%
residual activity [3]: 80%
residual activity [4]: 99%
residual activity [5]: 76%
residual activity [6]: 64%
residual activity [7]: 48%
residual activity [14]: 60%
residual activity [15]: 37%
residual activity [16]: 96%
residual activity [17]: 43%

COc1ccc(CNC(=O)Nc2ncc([N+](=O)[O-])s2)cc1
residual activity [1]: 104% (inactive)
residual activity [4]: 115%
residual activity [7]: 113%
residual activity [10]: 75%
residual activity [11]: 78%
residual activity [14]: 24%
residual activity [15]: 17%
residual activity [16]: 42%
residual activity [17]: 35%

CC(C)(C)n1nc(Cc2cccc3ccccc23)c2c(N)ncnc21
residual activity [1]: 103% (inactive)
residual activity [2]: 87%
residual activity [3]: 28%
residual activity [4]: 68%
residual activity [5]: 18%
residual activity [6]: 93%
residual activity [7]: 104%
residual activity [8]: 130%
residual activity [9]: 87%
residual activity [10]: 94%
residual activity [11]: 71%
residual activity [12]: 80%
residual activity [13]: 72%
residual activity [14]: 5%
residual activity [15]: -1%
residual activity [16]: 24%
residual activity [17]: 3%
residual activity [18]: 77%
residual activity [19]: 13%

COc1cc2nccc(Oc3ccc(NC(=S)NC(=O)c4ccccc4C)cc3)c2cc1OC
residual activity [20]: 77%
residual activity [2]: 22%
residual activity [3]: 9%
residual activity [4]: 50%
residual activity [5]: 18%
residual activity [6]: 0%
residual activity [7]: 1%
residual activity [8]: 2%
residual activity [9]: -1%
residual activity [10]: 13%
residual activity [11]: 1%
residual activity [12]: 11%
residual activity [13]: 8%
residual activity [14]: 22%
residual activity [15]: 11%
residual activity [16]: 17%
residual activity [17]: 2%
residual activity [18]: 0%
residual activity [19]: 0%
